Measured values: PubChem BioAssay (Tox21)
Values joined by “and” are separate entries in the source; they are usually repeats but may differ in a detail not shown here. Equal entries are not always repeated. Results filed as inconclusive are left out. Where a structure was tested more than once in an assay, its records may differ in their call. Active and inactive are the calls of the source. Unless noted, calls follow the shape of the dose curve; as a rule, active = well fitted curve in the direction sought with a large enough effect in the repeat runs; inconclusive = weak or mixed curves; inactive = no such curve, though single readings can be large; an effect the other way counts as inactive or inconclusive. Residues, ends and D or L forms follow the SMILES beside them.

Key:
[1] = qHTS assay for small molecule agonists of the p53 signaling pathway (AID 651631; calls by dose curve; also: nearly all actives have a fitted effect of over 15% in size; also: potency is read from the fitted curve at half-maximal effect)
Method in brief: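 Fluorescence intensity from cleaved LiveBLAzer B/G substrate (2 h, room temperature) served as the signal. Beforehand, HCT-116 reporter cells bearing p53 response elements were treated 16 h at 37 °C with DMSO-dissolved compounds.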

[2] = qHTS assay for small molecules that induce genotoxicity in human embryonic kidney cells expressing luciferase-tagged ATAD5 (AID 651632); also: nearly all actives have a fitted effect of over 15% in size; also: potency is read from the fitted curve at half-maximal effect
Method in brief: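 ATAD5-luc HEK293T, 2,000 cells/well; cpd or DMSO pin-transferred; 16 hr, 37C/5% CO2; Amplite 30 min RT; luminescence.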

[3] = qHTS assay for small molecule agonists of the p53 signaling pathway - cell viability (AID 651633; calls by dose curve; also: nearly all actives have a fitted effect of over 30% in size; also: potency is read from the fitted curve at half-maximal effect)
Method in brief: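 Viability counter-read: CellTiter-Glo luminescence (30 min, room temperature) in the same p53RE-bla plates. These plates had been exposed to compounds for 16 h at 37 C.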

[4] = qHTS assay for small molecules that induce genotoxicity in human embryonic kidney cells expressing luciferase-tagged ATAD5 - cell viability (AID 651634; calls by dose curve; also: nearly all actives have a fitted effect of over 25% in size; also: potency is read from the fitted curve at half-maximal effect)
Method in brief: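 Fluorescence from CellTiter-Fluor, reporting protease activity within live cells, served as the viability read-out. HEK293T cells carrying luciferase-tagged ATAD5 had been treated with compound for 15.5 hr at 37C.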

[5] = qHTS assay for small molecule disruptors of the mitochondrial membrane potential - cell viability (AID 720634; calls by dose curve; also: nearly all actives have a fitted effect of over 20% in size; also: potency is read from the fitted curve at half-maximal effect)
Method in brief: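 Cells: HepG2, 2,000/well, attached overnight. Compound 1 hr, 37 C/5% CO2. +m-MPI dye, +CellTiter-Glo 30 min RT. Readout: luminescence (ATP).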

[6] = qHTS assay for small molecule disruptors of the mitochondrial membrane potential (AID 720635); also: potency is read from the fitted curve at half-maximal effect
Method in brief: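 Mitochondrial membrane potential tracked with Mito-MPS dye, red aggregates (ex 540/em 590 nm) against green monomers (ex 490/em 535 nm). Compound treatment 1 hr at 37C, dye 30 min in HepG2.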

[7] = qHTS assay to test for compound auto fluorescence at 590 nm (red) in HepG2 cells (AID 720674)
Method in brief: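 Red autofluorescence (Ex/Em 540/590 nm, Rose Bengal sodium equivalents) was measured in HepG2 cells, 2,000 per well in MEM plus 10% FBS, plated overnight at 37 C. Readings were taken 1 hr after adding 23 nL compound or DMSO, at 37 C and 5% CO2.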

[8] = qHTS assay to test for compound auto fluorescence at 535 nm (green) in HepG2 cells (AID 720675)
[9] = qHTS assay to test for compound auto fluorescence at 460 nm (blue) in HEK293 cells (AID 720678)
Method in brief: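 Blue read-out at excitation 405 nm and emission 460 nm follows overnight compound exposure of HEK293 cells at 37C in 5% CO2. Activity is given as auto fluorescence equivalency to triamterene.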

[10] = qHTS assay to test for compound auto fluorescence at 590 nm (red) in HEK293 cells (AID 720679)
Method in brief: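 Red channel, Ex/Em 540/590nm; signal expressed as equivalency to Rose Bengal sodium. HEK293, 2,000 cells/well, 10% dialyzed FBS; 23 nL compound pinned after 4-5 hr attachment; overnight 37C/5% CO2 before reading.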

[11] = qHTS assay to test for compound auto fluorescence at 535 nm (green) in HEK293 cells (AID 720680)
[12] = qHTS assay to test for compound auto fluorescence at 460 nm (blue) in HEK293 cell free culture (AID 720681)
Method in brief: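 Blue fluorescence (Ex 405/Em 460 nm, triamterene-equivalent) was read immediately after pin transfer of compound or DMSO into medium (DMEM, 10% FBS) without cells.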

[13] = qHTS assay to test for compound auto fluorescence at 535 nm (green) in HEK293 cell free culture (AID 720682)
Method in brief: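 Intrinsic compound fluorescence is measured in culture medium containing 10% FBS, with excitation at 485 nm and detection at 535 nm, referenced to fluorescein.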

[14] = qHTS assay to test for compound auto fluorescence at 590 nm (red) in HEK293 cell free culture (AID 720683)
Method in brief: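 Red-channel autofluorescence of compounds in culture medium (DMEM, 10% FBS), no cells, measured at 540/590 nm. Rose Bengal sodium is the reference fluorophore for equivalence.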

[15] = qHTS assay to test for compound auto fluorescence at 590 nm (red) in HepG2 cell free culture (AID 720684)
Method in brief: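 Steps: dispense MEM/10% FBS medium, no cells; pin compound or DMSO vehicle; read red channel, Ex/Em 540/590 nm. Output given as Rose Bengal sodium equivalents.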

[16] = qHTS assay to test for compound auto fluorescence at 460 nm (blue) in HepG2 cell free culture (AID 720685)
Method in brief: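 Compound (23 nL) or DMSO pinned into cell-free MEM with 10% FBS; blue fluorescence read at 405/460 nm excitation/emission, expressed as auto-fluorescence equivalency to triamterene.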

[17] = qHTS assay to test for compound auto fluorescence at 535 nm (green) in HepG2 cell free culture (AID 720686)
[18] = qHTS assay to test for compound auto fluorescence at 460 nm (blue) in HepG2 cells (AID 720687)
Method in brief: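 Blue-channel autofluorescence (Ex/Em 405/460 nm, triamterene-equivalent) was measured after 1 hr compound exposure at 37 C, 5% CO2. Cells were HepG2, plated overnight at 37 C in MEM plus 10% FBS.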

[19] = molecular target: Glucocorticoid receptor (Homo sapiens) (UniProt P04150); test: qHTS assay to identify small molecule agonists of the glucocorticoid receptor (GR) signaling pathway (AID 720691; active = well fitted activation curve with a large enough effect in the signal ratio in the repeat runs, not every such curve was filed as active; the % refers to the signal ratio)
Method in brief: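 Fluorescence intensity from LiveBLAzer B/G FRET substrate (2 h, room temperature) reports beta-lactamase expression driven by the glucocorticoid response element in GR-bla HeLa cells after 18 h compound exposure at 37 C.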

[20] = molecular target: Glucocorticoid receptor (Homo sapiens) (UniProt P04150); test: qHTS assay to identify small molecule antagonists of the glucocorticoid receptor (GR) signaling pathway (AID 720692; active = well fitted inhibition curve with a large enough effect in the signal ratio in the repeat runs, not every such curve was filed as active; the % refers to the signal ratio)
Method in brief: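 HeLa GR-bla cells; cmpd + dex 5 nM final, 18 h 37 C; LiveBLAzer B/G FRET substrate 2 h RT; fluorescence intensity read. Antagonist mode, qHTS.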

Measured: Potency

Glucocorticoid receptor (Homo sapiens), sequence (P04150 whole entry, looked up): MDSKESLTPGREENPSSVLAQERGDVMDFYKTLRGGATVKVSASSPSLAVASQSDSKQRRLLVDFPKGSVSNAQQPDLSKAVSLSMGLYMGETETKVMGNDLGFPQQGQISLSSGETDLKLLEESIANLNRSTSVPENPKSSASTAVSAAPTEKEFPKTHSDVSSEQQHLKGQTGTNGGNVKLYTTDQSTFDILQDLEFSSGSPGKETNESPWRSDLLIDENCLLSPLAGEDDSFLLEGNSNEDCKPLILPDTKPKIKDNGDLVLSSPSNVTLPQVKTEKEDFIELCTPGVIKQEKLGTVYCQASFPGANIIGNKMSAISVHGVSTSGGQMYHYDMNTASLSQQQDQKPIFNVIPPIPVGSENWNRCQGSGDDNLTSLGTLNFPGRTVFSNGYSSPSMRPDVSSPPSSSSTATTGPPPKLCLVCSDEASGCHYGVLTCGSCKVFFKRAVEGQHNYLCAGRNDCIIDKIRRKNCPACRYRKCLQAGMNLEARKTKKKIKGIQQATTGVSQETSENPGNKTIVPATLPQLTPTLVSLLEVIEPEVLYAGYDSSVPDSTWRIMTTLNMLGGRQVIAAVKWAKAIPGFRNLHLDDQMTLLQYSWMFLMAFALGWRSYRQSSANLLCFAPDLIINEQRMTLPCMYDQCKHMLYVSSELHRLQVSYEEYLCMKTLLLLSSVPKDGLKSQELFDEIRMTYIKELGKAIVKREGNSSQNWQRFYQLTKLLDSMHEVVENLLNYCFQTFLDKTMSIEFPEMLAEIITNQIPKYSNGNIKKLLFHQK

CCCNC(=O)NS(=O)(=O)c1ccc(Cl)cc1
inactive: all assays above

C1N2CN3CN1CN(C2)C3
not listed: [19] | [20]
inactive: all other assays above

CCCCOC(=O)CC(CC(=O)OCCCC)(OC(C)=O)C(=O)OCCCC
active: [6] 8.73 µM
inactive and 7.78 µM (active): [5]
inactive: all other assays above

Cc1ccc(O)cc1
inactive: all assays above

Nc1ccc(S(=O)(=O)Nc2nccs2)cc1
inactive: all assays above

Cc1noc(NS(=O)(=O)c2ccc(N)cc2)c1C
not listed: [19] | [20]
inactive: all other assays above

Nc1ccc(C(=O)O)cc1
inactive: all assays above

CC(=O)Nc1nnc(S(N)(=O)=O)s1
inactive: all assays above

CC1(C)[C@@H]2CC[C@@]1(C)C(=O)C2
inactive: all assays above

NC(N)=NC(=O)c1nc(Cl)c(N)nc1N
inactive: all assays above

CC(O)C(=O)O (stereo not drawn)
not listed: [19] | [20]
inactive: all other assays above

Nc1ccn([C@H]2CC[C@@H](CO)O2)c(=O)n1
not listed: [19] | [20]
inactive: all other assays above

CCOc1ccc(NC(=O)CC(C)O)cc1 (stereo not drawn)
not listed: [19] | [20]
inactive: all other assays above

CC(O)CN(CCN(CC(C)O)CC(C)O)CC(C)O (stereo not drawn)
inactive: all assays above

CC(C)(Oc1ccc(C2CC2(Cl)Cl)cc1)C(=O)O (stereo not drawn)
inactive: all assays above

COC(=O)[C@H](Cc1ccccc1)NC(=O)[C@@H](N)CC(=O)O (H-Asp-Phe-OMe)
inactive: all assays above

CCCCCCCCCCCCCCCC(=O)O
inactive: all assays above

CC(=O)NS(=O)(=O)c1ccc(N)cc1
inactive: all assays above

Oc1ccc(/C=C/c2cc(O)cc(O)c2)cc1
inactive and 54.5 µM (active): [3]
active: [1] 54.5 µM | [2] 2.54 µM and 2.46 µM and 3.06 µM | [4] 24.3 µM | [6] 2.11 µM and 692 nM and 969 nM
not listed: [19] | [20]
inactive: all other assays above

NC(=O)c1cnccn1
inactive: all assays above

CCCCC(CC)COC(=O)/C=C/c1ccc(OC)cc1 (stereo not drawn)
active: [6] 54.2 µM
inactive: all other assays above

O=c1ccc2ccccc2o1
not listed: [19] | [20]
inactive: all other assays above

CCCC(O)C(CC)CO (stereo not drawn)
not listed: [19] | [20]
inactive: all other assays above

O=C(O)c1cccc([N+](=O)[O-])c1
inactive: all assays above

O=C(O)c1[nH]n(-c2ccc(S(=O)(=O)O)cc2)c(=O)c1N=Nc1ccc(S(=O)(=O)O)cc1
active: [4] 30.7 µM and 57.1 µM
not listed: [19] | [20]
inactive: all other assays above

Cc1cc(=O)n(-c2ccccc2)n1C
not listed: [19] | [20]
inactive: all other assays above

O=C(O)CCCCCCCC(=O)O
not listed: [19] | [20]
inactive: all other assays above
